# Assay outcomes as filed in PubChem.
# Many of the other results were omitted from the sample, so hits are more common in it than they were.
# FBPA Giardia inh: inhibitors of Giardia lamblia fructose-1,6-bisphosphate aldolase; A8B2U2; purified Giardia FBPA; Potency, µM (top dose mostly 59.6 µM), for the others: at the top dose activity, negative = inhibition, usual class: inhibitors; actives 0.71% (n = 290,000); AID 2451; note: potency is the fitted concentration of half-maximal effect; % is set by controls: 0 for no effect and ±100 for the full control effect; nearly all actives have a fitted effect of over 55% in size
#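 Giardia FBPA (40 nM reagent) was preincubated 10 min at RT with compound (up to 57.5 uM final), then substrate plus GAPDH/TPI/NAD/arsenate coupling system with diaphorase/resazurin was added; resorufin fluorescence (525/598 nm) was read after 20 min.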
# LmPK inh: inhibitors of Leishmania mexicana pyruvate kinase | Q27686 | purified LmPK, Kinase-Glo ATP luminescence, 1 h | actives 0.37% (n = 290,000) | Potency, µM (titrated, usually from 57.5 µM), for inactives: at the highest dose activity change, negative = inhibition, actives largely listed as inhibitors; note: potency is the fitted concentration of half-maximal effect; % is set by controls: 0 for no effect and ±100 for the full control effect
# Target sequence (Q27686 whole entry, looked up): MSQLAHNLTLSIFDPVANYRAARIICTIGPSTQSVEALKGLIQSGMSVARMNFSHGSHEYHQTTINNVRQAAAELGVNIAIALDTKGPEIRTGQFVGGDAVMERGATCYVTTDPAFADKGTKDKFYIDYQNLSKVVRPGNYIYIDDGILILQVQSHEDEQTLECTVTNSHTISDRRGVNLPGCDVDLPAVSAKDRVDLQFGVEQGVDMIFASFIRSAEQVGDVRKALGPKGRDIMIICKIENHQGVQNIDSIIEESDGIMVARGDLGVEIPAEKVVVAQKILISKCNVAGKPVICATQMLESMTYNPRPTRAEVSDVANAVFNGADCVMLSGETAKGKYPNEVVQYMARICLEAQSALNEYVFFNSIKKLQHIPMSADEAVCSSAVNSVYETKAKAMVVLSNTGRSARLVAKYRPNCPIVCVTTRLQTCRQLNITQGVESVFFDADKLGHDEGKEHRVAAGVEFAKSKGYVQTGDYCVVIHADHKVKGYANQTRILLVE
#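 Purified LmPK (0.1 nM) converted ADP (0.1 mM) to ATP with PEP (0.5 mM) in imidazole buffer pH 7.2 with KCl and MgCl2, 1 h at room temperature. ATP was read by Kinase-Glo luminescence; data normalized to uninhibited and no-enzyme controls.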
# TbPYK inhibitor: T. brucei pyruvate kinase inhibition | actives 0.12% (n = 410,000) | Q57TT1 | TbPYK enzyme, Kinase-Glo Plus ATP luminescence, 45 min | Potency, µM (highest dose often 76.8 µM), inactives show at the highest dose activity, negative = inhibition, most hits filed as inhibitors; note: potency is the fitted concentration of half-maximal effect; % is set by controls: 0 for no effect and ±100 for the full control effect; nearly all actives have a fitted effect of over 50% in size
#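 Luminescence from Kinase-Glo Plus, added after a 45-minute room-temperature reaction, served as the end-point read-out. The enzyme and substrate were preincubated with compound before ADP (130 uM final) initiated turnover. Concentration-effect curves came from normalized qHTS data.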
# Cycloheximide cs: counter-screen hit for Shiga toxin inhibitors, cycloheximide; cell reporter, cycloheximide protein synthesis inhibition counterscreen; max response, %; actives 12% (n = 300,000); AID 2314; in the data active = max response mostly above about 13%, no sharp cut-off; inactive = mostly below about 14%; note: read at 38.3 µM for the half of the compounds with a filed dose; 0% is about no effect
# RE007 growth inh: less growth of the S. pombe RE007 Vpr strain | Potency, µM (doses to about 92.2 µM), for the others: at the highest dose activity change, negative = less growth, hits mostly inhibitors | actives 0.21% (n = 360,000) | S. pombe RE007 Vpr strain, BacTiter-Glo ATP luminescence, 24 h; active = well fitted falling curve with a large enough effect; inconclusive = small, poorly fitted or top-dose-only effect; inactive = no such curve, though single readings can be large or run the other way; note: potency is the fitted concentration of half-maximal effect; % is set by controls: 0 for no effect and ±100 for the full control effect; nearly all actives have a fitted effect of over 50% in size
#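 Fission yeast RE007 carrying one integrated HIV-1 vpr copy, seeded at OD 0.01 in PMG+AL medium with 23 nL pinned compound. Grown 24 h at 30 degrees; viability read by BacTiter-Glo luminescence after 5 min.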
# Shiga toxin inh: blocks Shiga toxin action in Vero cells; Vero cells, Shiga toxin protein synthesis inhibition reporter; inhibition, % at 38.7 µM; actives 9.2% (n = 290,000); AID 2315; in the data active = inhibition mostly above about 28%, no sharp cut-off; inactive = mostly below about 43%; note: 0% is about no effect
# An asterisk follows results filed as active; ? = inconclusive; . = no result shown; [ ] = dose if it differs, or a comment. Unless noted, calls come from the whole dose curve; as a rule, active = well fitted curve in the direction sought with a large enough effect; inconclusive = small, poorly fitted or top-dose-only effect, or another doubt; inactive = no such curve, though single readings can be large; an effect the other way counts as inactive or inconclusive.
SMILES,FBPA Giardia inh,LmPK inh,TbPYK inhibitor,Cycloheximide cs,RE007 growth inh,Shiga toxin inh
Cc1nc(-c2ccc(S(=O)(=O)N3CCN(C4c5ccccc5-c5ccccc54)CC3)s2)cs1,-15.7%,6.3%,-12.3%,29.7*,-17.1%,93.7*
Cc1nc2ccccc2n1Cc1n[nH]c(=S)n1-c1ccc(Cl)cc1,5.8%,-21.2%,?,-2.0,7.9%,-2.7
CS(=O)(=O)c1ccccc1-c1nnc(-c2ccc(Cl)cc2)o1,-8.5%,-3.3%,-3.7%,19.1*,0.9%,63.5*
CC(=O)Nc1ccc(NC(=O)Oc2ccccc2)cc1,-1.7%,-13.2%,-5.3%,10.0,0.8%,-3.1
CC1(C)Cc2nc3sc(C(N)=O)c(N)c3cc2CO1,-3.1%,-12.2%,1.4%,30.8*,2.7%,31.2
CCOC(=O)c1sc2nc3c(cc2c1N)C(=O)CC(C)(C)C3,7.0%,-0.6%,0.5%,6.2,-5.5%,24.8
O=C(CSc1nnc(-c2ccc(F)cc2)o1)N1CCCCC1,6.1%,-10.4%,-9.6%,26.8*,-25.4%,67.4*
CCc1ccc(NCc2cc3ccc(OC)cc3n(CC(=O)Nc3ccccc3C)c2=O)cc1,.,.,-2.1%,.,.,.
Brc1ccc(-c2nnc(Cc3ccccc3)o2)cc1,5.1%,-1.5%,7.3%,57.8*,-12.3%,80.6*
C=CCOc1ccc(C2C(C(=O)c3ccco3)=C(O)C(=O)N2c2nnc(C)s2)cc1 (stereo not given),?,-4.6%,-18.4%,22.8*,2.1%,71.5*
Cc1cccc(CSc2ncc(CO)n2C)c1,-11.6%,-7.7%,-5.5%,20.3*,-15.8%,17.1
COc1ccc(OC)c(C2OCCC=CC2C)c1 (stereo not given),-4.4%[12.9 µM],.,.,.,.,.
Cc1nc(NC(=O)c2ccccc2)sc1-c1csc(N)n1,-17.4%,-18.7%,-7.8%,29.3*,-8.7%,48.4*
COc1ccc(C(=O)Nc2nc(C)c(C)s2)cc1OC,-0.3%,-7.3%,-9.2%,55.0*,-8.8%,95.7*
COc1ccc(OC)c(CCNC(=O)c2cnn(-c3ccccc3)c2C2CCN(C(=O)OC(C)(C)C)CC2)c1,.,.,-0.2%[15.4 µM],.,.,.
Cc1ccc2c(c1)sc(=NC(=O)C1CC1)n2C,-3.5%,-4.5%,0.6%,44.7*,?,88.8*
COc1ccc2nc(SCC(=O)Nc3nccs3)[nH]c2c1,0.9%,2.4%,2.9%,19.7*,9.4%,43.0*
OCc1ncc(-c2ccccc2)s1,1.2%,-1.1%,4.6%,17.5,-3.7%,21.7
Cn1c(SCC(=O)N2CCCC2)nc2c(c1=O)SCC2,.,.,0.7%,.,-2.7%,.
Cc1ccc(-c2nn(Cc3ccccc3)cc2/C=C/C(=O)O)cc1C,-0.4%,-4.2%,-1.0%,-4.1,0.7%,-5.3
CC1CCN(S(=O)(=O)c2ccc3c(c2)c(=O)c(C(=O)NCc2ccc(Cl)cc2)cn3C)CC1,.,.,0.3%,.,.,.
CNC(=O)Oc1ccc2c(c1)[C@@]1(C)CCN(C)C1N2C (stereo not given in full),6.3%,.,.,.,.,.
O=C(COc1ccccc1)Nc1ccc(Cl)cn1,3.6%,0.7%,2.9%,61.8*,-11.6%,62.1*
Cn1c(SCC(=O)c2cc(Cl)c(Cl)s2)nnc1-c1ccco1,-8.2%,7.7%,?,1.6,-19.1%,4.1
Cc1ccc2c(c1)sc(=NC(=O)c1cccs1)n2C,-13.7%,-20.6%,-17.9%,-0.9,?,0.3
SMILES,FBPA Giardia inh,LmPK inh,TbPYK inhibitor,Cycloheximide cs,RE007 growth inh,Shiga toxin inh
Cc1ccc(Cl)cc1NC(=O)N1CCC2(CC1)Oc1ccccc1C(=O)N2Cc1ccccc1F,.,.,6.6%,.,.,.
O=C(NNC(=O)c1ccccc1F)c1ccc2nc[nH]c2c1,.,-8.0%,3.2%,21.8*,7.0%,67.6
COc1ccccc1NC(=O)C1=C(C)Nc2nc(SC)nn2C1c1ccccc1Cl (stereo not given),.,.,-2.5%,.,.,.
CCc1cc2c(=O)n(CC(C)C)cnc2s1,3.8%,-4.7%,-6.8%,48.3*,-1.9%,62.8*
O=S(=O)(NCCc1nnc2ccc(SCc3c(F)cccc3Cl)nn12)c1ccccc1,.,.,-0.8%,.,.,.
O=C1C=C(c2ccc3ncccc3c2)C[C@@H](c2ccc3c(c2)OCO3)C1,.,.,-4.9%,.,-9.6%,.
Cc1nnc(SCc2cnc(-c3ccc(C(C)C)cc3)s2)n1C,7.6%,0.3%,.,27.1*,21.0%[3.69 µM],38.8
O=C(CSc1nc2ccccc2n1Cc1ccccc1)N/N=C/c1ccccc1C(=O)O,-2.7%,-4.1%,0.0%,-1.2,-2.6%,23.5
CCc1ccc2nc(NC(=O)CSCc3c(C)noc3C)sc2c1,-0.2%,8.5%,2.1%,20.6*,-17.3%,68.3*
CCN(c1ccccc1)S(=O)(=O)c1cc(C(=O)Nc2cccc(Cl)c2)ccc1F,0.8%,3.3%,-6.0%,13.1,-4.0%,-15.3
CC(C)[C@@H](CO)NC(=O)c1ccc2c3n(nc2c1)-c1ccccc1CO3,-2.4%,14.1µM*,-23.8%,36.7*,-26.8%,50.0*
CCOC(=O)c1sc2nc3c(cc2c1N)COC(C)(C)C3,-7.3%,-1.3%,-5.6%,38.0*,17.4%,28.5*
COc1cc(Cl)c(NC(=O)c2cc(CN3CCCC3)on2)c(OC)c1,.,.,-13.6%,.,.,.
CCCC(C(=O)NC(C)(C)C)N(C(=O)c1snc(C(N)=O)c1N)c1ccc2c(c1)OCCO2 (stereo not given),0.3%,-2.3%,-0.6%,56.4*,-11.9%,113.9*
Cc1nnc(SCc2nc3ccccc3s2)n1-c1ccccc1,-1.1%,2.8%,-0.9%,29.9*,-16.7%,87.4*
Cc1cccc(S(=O)(=O)c2cn(C)c3cc(N4CCN(c5ccc(F)cc5)CC4)c(F)cc3c2=O)c1,.,.,3.6%,.,.,.
S=c1[nH]nc(-c2ccc3ncccc3c2)n1-c1ccc2c(c1)OCCO2,-0.6%,7.08µM*,3.55µM*,9.1,-4.8%,-3.5
O=C(O)c1cccc(Nc2ccc([N+](=O)[O-])cn2)c1,-7.4%,-6.6%,2.2%,-1.4,4.5%,9.4
COc1cc(/C=C2/C(=O)NC(=O)N(c3ccc(C)cc3)C2=O)cc(OC)c1OC,-10.8%,6.6%,?,27.0*,5.2%,67.2*
CCOC(=O)c1ccc(NC(=S)NCc2ccco2)cc1,-4.9%,4.9%,4.4%,13.6,0.0%,63.4*
COc1ccc2nc(SCC(=O)c3ccco3)[nH]c2c1,-21.5%,-24.0%,-8.1%,48.2*,-10.5%,62.6*
COCCNC(=O)CSc1nc(-c2ccccc2C)nc2c1c(=O)n(C)c(=O)n2C,.,.,1.5%,.,.,.
O=c1oc2ccccc2cc1-c1nc2c(s1)CCCC2,4.2%,12.6µM*,-20.5%,31.2*,-3.9%,56.0*
Oc1ccc([C@H]2CNCc3c2ccc(O)c3O)cc1O,.,.,3.16µM*,.,.,.
CC(C)(C)c1ccc(OCCSc2nc(-c3cccs3)nc3cc(=O)[nH]n23)cc1,.,.,-4.4%,.,.,.
CCC1(C)Cc2nc3sc(C(=O)O)c(N)c3cc2CO1 (stereo not given),?,-1.7%,-6.5%,5.5,-6.3%,-15.8
Cc1ccc(-n2sc3ccccc3c2=O)cc1S(=O)(=O)N1CCCCC1,?,-2.8%,3.98µM*,11.9*,15.8µM*,15.3
O=C(NC(NC(=S)Nc1cccc(Cl)c1)C(Cl)(Cl)Cl)OCc1ccccc1 (stereo not given),-1.0%,11.6%,-6.7%,-2.4,4.5%,-11.1
